Measurements: the antibiotic and cytotoxicity screens of Wong et al. (2023)
The campaign covered roughly 39,000 compounds. About 3,300 (8.5%) were called active. Shown is part of a subset that was picked to be rich in actives.

tested on: HepG2; assay: cytotoxicity call (relative viability < 0.9); conditions: 10 µM

| Structure (SMILES) | cytotoxicity call |
| --- | --- |
| COc1ccc(CN(C)C[C@H]2OCCCC[C@@H](C)Oc3ccc(NC(=O)Nc4ccc(C(F)(F)F)cc4)cc3C(=O)N([C@H](C)CO)C[C@H]2C)cc1 | active |
| O=C(C[C@@H]1CC[C@H]2[C@@H](COC[C@@H](O)CN2C(=O)c2cccnc2)O1)NCC1CC1 | inactive |
| C[C@H](CO)N1C[C@H](C)[C@@H](CN(C)C(=O)c2ccncc2)Oc2cc(C#Cc3ccncc3)ccc2S1(=O)=O | active |
| C[C@@H]1CCCCO[C@@H](CN(C)CC2CCCCC2)[C@@H](C)CN([C@@H](C)CO)C(=O)c2cc(NC(=O)NC3CCCCC3)ccc2O1 | inactive |
| C[C@@H]1CN([C@H](C)CO)C(=O)CCCn2cc(nn2)CO[C@@H]1CN(C)C(=O)c1cc(-c2ccccc2)on1 | inactive |
| COc1ccc(/C=C2/NC(=O)NC2=O)cc1 | inactive |
| C[C@H](CO)N1C[C@H](C)[C@H](CN(C)C(=O)c2ccccc2)OCCCC[C@H](C)Oc2ccc(NC(=O)Cc3ccccc3)cc2C1=O | inactive |
| C[C@@H]1CN([C@H](C)CO)C(=O)c2cc(NC(=O)Nc3ccc(F)cc3)ccc2O[C@@H](C)CCCCO[C@@H]1CN(C)S(=O)(=O)c1ccccc1 | inactive |
| C[C@H](CO)N1C[C@H](C)[C@@H](CN(C)Cc2ccc(Cl)c(Cl)c2)Oc2c(NC(=O)Nc3ccc(C(F)(F)F)cc3)cccc2C1=O | active |
| COc1ccccc1-c1cnc2c(c1)C(=O)N([C@@H](C)CO)C[C@@H](C)[C@@H](CN(C)C(=O)c1cccnc1)O2 | inactive |
| C[C@@H]1CN([C@H](C)CO)C(=O)Cc2cc(NC(=O)Nc3ccc(C(F)(F)F)cc3)ccc2O[C@H]1CN(C)Cc1ccc(C(=O)Nc2ccccc2N)cc1 | inactive |
| COc1ccc(NC(=O)N(C)C[C@H]2OCCCC[C@H](C)Oc3ccc(NC(=O)c4ccccc4)cc3C(=O)N([C@H](C)CO)C[C@@H]2C)cc1 | inactive |
| COc1ccc(NC(=O)Nc2ccc3c(c2)[C@@H]2C[C@H](CC(=O)N4CCN(C)CC4)O[C@H](CO)[C@@H]2O3)cc1 | inactive |
| C[C@@H]1CCCCO[C@@H](CN(C)CC2CCCCC2)[C@H](C)CN([C@@H](C)CO)C(=O)c2cc(NC(=O)Nc3cccc4ccccc34)ccc2O1 | active |
| C[C@@H]1CCCCO[C@@H](CN(C)Cc2ccc(C(=O)O)cc2)[C@H](C)CN([C@H](C)CO)C(=O)c2cc(NS(=O)(=O)c3cccs3)ccc2O1 | inactive |
| O=C(N[C@@H](c1ccccc1)c1ccc2ccccc2n1)C1CCN(C(=O)NC(c2ccccc2)c2ccccc2)CC1 | inactive |
| C[C@@H]1CN([C@H](C)CO)C(=O)Cc2cc(NC(=O)Cn3cnnn3)ccc2O[C@@H]1CN(C)C(=O)Nc1ccc(F)cc1 | inactive |
| O=C(O)CNC(=O)C1CCC1 | inactive |
| CO[C@@H]1CN(C)C(=O)c2ccc(NS(C)(=O)=O)cc2OC[C@@H](C)N(C(=O)CN(C)C)C[C@@H]1C | inactive |
| C[C@@H]1CN([C@@H](C)CO)C(=O)c2cc(C#Cc3ccc(F)cc3)cnc2O[C@H]1CN(C)Cc1ccccn1 | inactive |
| COc1ccccc1[C@@H](NC(=O)C1CCN(CCOc2ccc(Cl)cc2Cl)CC1)c1ccccn1 | inactive |

| Structure (SMILES) | cytotoxicity call |
| --- | --- |
| Cc1ccc(S(=O)(=O)N(C)C[C@@H]2Oc3ccc(NC(=O)Nc4cccc5ccccc45)cc3CC(=O)N([C@@H](C)CO)C[C@H]2C)cc1 | inactive |
| C[C@H](CO)N1C[C@H](C)[C@@H](CN(C)CC2CCCCC2)Oc2ccc(NC(=O)Nc3ccc(F)cc3)cc2C1=O | inactive |
| CCCc1nc(C)c2c(=O)[nH]c(-c3cc(S(=O)(=O)N4CCN(CC)CC4)ccc3OCC)nn12.Cl | inactive |
| COc1ccc(NC(=O)Nc2ccc3c(c2)C(=O)N([C@H](C)CO)C[C@@H](C)[C@@H](CN(C)S(=O)(=O)c2ccc(F)cc2)OCCCC[C@H](C)O3)cc1 | inactive |
| Cc1ccc(S[C@]2(C(=O)NC3CC3)CC(=O)N(C3CCCCC3)[C@@H]2c2ccc(CO)cc2I)cc1 | inactive |
| C[C@@H]1CN([C@@H](C)CO)C(=O)c2cccc(NC(=O)Nc3ccc4c(c3)OCO4)c2O[C@H]1CN(C)Cc1ccc(C(=O)Nc2ccccc2N)cc1 | inactive |
| Cc1ccc(S(=O)(=O)Nc2cccc3c2O[C@H](CN(C)Cc2ccc(-c4ccccc4)cc2)[C@@H](C)CN([C@@H](C)CO)C3=O)cc1 | inactive |
| C[C@H]1CN([C@@H](C)CO)C(=O)c2cc(NC(=O)c3ccncc3)ccc2O[C@@H]1CN(C)Cc1ccc(Oc2ccccc2)cc1 | inactive |
| C=CCOC[C@H]1NCCc2c1nnn2CC | inactive |
| C[C@@H]1CCCCO[C@H](CN(C)Cc2ccc(C(F)(F)F)cc2)[C@@H](C)CN([C@@H](C)CO)C(=O)c2cc(NC(=O)Nc3ccccc3)ccc2O1 | active |
| C[C@H]1CCCCO[C@@H](CN(C)Cc2ccc(C(F)(F)F)cc2)[C@@H](C)CN([C@@H](C)CO)C(=O)c2cc(NC(=O)CCC(F)(F)F)ccc2O1 | active |
| C[C@@H]1CN([C@H](C)CO)C(=O)c2cc(NC(=O)c3ccccc3)ccc2O[C@@H](C)CCCCO[C@H]1CN(C)C(=O)Nc1cccc2ccccc12 | active |
| Cc1noc(C)c1S(=O)(=O)N(C)C[C@@H]1Oc2ccc(NC(=O)CCCN(C)C)cc2CC(=O)N([C@@H](C)CO)C[C@H]1C | inactive |
| C[C@@H]1CN([C@@H](C)CO)C(=O)c2cccc(NC(=O)c3ccc(-c4nccs4)cc3)c2O[C@@H]1CN(C)Cc1ccc(C(F)(F)F)cc1 | active |
| COc1ccc(NC(=O)N2C[C@@H](O)COC[C@H]3O[C@H](CC(=O)NC4Cc5ccccc5C4)CC[C@@H]32)cc1 | inactive |
| C[C@@H]1CCCCO[C@@H](CN(C)Cc2ccc(C(F)(F)F)cc2)[C@H](C)CN([C@H](C)CO)C(=O)c2cc(NC(=O)CCC(F)(F)F)ccc2O1 | inactive |
| COc1ccc(CN(C)C[C@@H]2Oc3ccc(NC(=O)Nc4ccc(C(F)(F)F)cc4)cc3CC(=O)N([C@H](C)CO)C[C@@H]2C)cc1 | active |
| C[C@@H]1CCCCO[C@H](CN(C)CC2CCCCC2)[C@@H](C)CN([C@H](C)CO)C(=O)c2cc(NC(=O)Cc3ccccc3)ccc2O1 | inactive |
| C[C@@H]1CN([C@H](C)CO)C(=O)Cc2cc(NC(=O)CCC(F)(F)F)ccc2O[C@@H]1CN(C)Cc1ccc(Cl)c(Cl)c1 | inactive |
| C[C@@H]1CN([C@@H](C)CO)C(=O)c2cc(C#CCN(C)C)cnc2O[C@@H]1CN(C)S(C)(=O)=O | inactive |
| COc1ccc(-c2oc3cc(OC)c(OC)c(OC)c3c(=O)c2OC)cc1 | inactive |

| Structure (SMILES) | cytotoxicity call |
| --- | --- |
| C[C@H]1CN([C@@H](C)CO)C(=O)c2cc(NC(=O)Nc3ccc(C(F)(F)F)cc3)ccc2O[C@@H]1CN(C)Cc1ccc(C(F)(F)F)cc1 | active |
| Cc1noc(C)c1NC(=O)Nc1ccc2c(c1)C(=O)N([C@@H](C)CO)C[C@H](C)[C@@H](CN(C)C(=O)NC(C)C)O2 | inactive |
| CC(C)(C)OC(=O)C[C@@H]1CC=CC[C@H](CC(=O)NCCO)C(=O)NCCOC1=O | inactive |
| COc1ccc(NC(=O)Nc2ccc3c(c2)C(=O)N([C@@H](C)CO)C[C@@H](C)[C@H](CN(C)S(=O)(=O)c2ccc(OC)cc2)OCCCC[C@H](C)O3)cc1 | inactive |
| C=CCC[C@H](Cc1ccc(F)cc1)C(=O)O[C@@H](CNC(=O)[C@@H](CC=C)CC(=O)N[C@@H](CO)Cc1ccccc1)c1ccccc1 | inactive |
| C[C@H](CO)N1C[C@H](C)[C@@H](CN(C)Cc2cccc3c2OCCCO3)OCc2ccccc2-c2c(n(C)c3ccccc23)C1=O | inactive |
| C[C@@H]1CN([C@H](C)CO)C(=O)c2cc(NS(=O)(=O)c3ccc(Cl)cc3)ccc2O[C@@H](C)CCCCO[C@H]1CN(C)S(=O)(=O)c1ccc(Cl)cc1 | inactive |
| Cc1noc(C)c1NC(=O)N(C)C[C@@H]1Oc2ccc(NC(=O)c3ccncc3)cc2C(=O)N([C@@H](C)CO)C[C@H]1C | inactive |
| C[C@@H]1CCCCO[C@@H](CN(C)S(=O)(=O)c2ccccc2)[C@H](C)CN([C@H](C)CO)C(=O)c2cc(NC(=O)Nc3cccc4ccccc34)ccc2O1 | inactive |
| Cc1noc(C)c1S(=O)(=O)Nc1cccc2c1O[C@@H](CN(C)S(=O)(=O)c1cn(C)cn1)[C@@H](C)CN([C@H](C)CO)C2=O | inactive |
| C[C@H]1CCCCO[C@@H](CN(C)Cc2ccncc2)[C@@H](C)CN([C@@H](C)CO)C(=O)c2cc(NS(C)(=O)=O)ccc2O1 | inactive |
| Cc1noc(C)c1S(=O)(=O)Nc1ccc2c(c1)C(=O)N([C@H](C)CO)C[C@H](C)[C@H](CN(C)C(=O)Nc1ccc(F)cc1)OCCCC[C@H](C)O2 | inactive |
| NCCc1nc(-c2ccccc2)cs1 | inactive |
| C[C@H]1CN([C@@H](C)CO)S(=O)(=O)c2ccc(C#Cc3ccccc3)cc2O[C@@H]1CN(C)S(C)(=O)=O | inactive |
| COc1cc(F)c(C(C)C)cc1-c1ccc(C(F)(F)F)cc1CN1C(=O)O[C@H](c2cc(C(F)(F)F)cc(C(F)(F)F)c2)[C@@H]1C | inactive |
| C[C@@H]1CN([C@@H](C)CO)C(=O)Cc2cc(NC(=O)C3CC3)ccc2O[C@@H]1CN(C)S(=O)(=O)c1cccs1 | inactive |
| COCCOC(=O)N1C(=O)[C@@]2(c3cc(C#CC4(O)CCCCCC4)ccc31)[C@H](c1ccccc1OCCO)N1[C@H](c3ccccc3)[C@H](c3ccccc3)OC(=O)[C@H]1[C@@H]2C(=O)N1CCc2cc(OC)c(OC)cc2C1 | inactive |
| COc1ccc(CN(C)C[C@H]2OCCCC[C@H](C)Oc3ccc(NC(=O)Nc4ccc(F)cc4)cc3C(=O)N([C@@H](C)CO)C[C@H]2C)cc1 | active |
| C[C@@H]1CN([C@H](C)CO)C(=O)c2cccc(NC(=O)Nc3ccccc3)c2O[C@@H]1CN(C)CC1CCCCC1 | inactive |
| C[C@@H]1CCCCO[C@@H](CN(C)Cc2ccc(Cl)c(Cl)c2)[C@@H](C)CN([C@@H](C)CO)C(=O)c2cc(NC(=O)Nc3ccccc3)ccc2O1 | inactive |
